# Assay results: PubChem BioAssay (Tox21)
# Where “and” joins values, the source holds several entries; their conditions need not be identical. Equal entries are not always repeated. Results filed as inconclusive are left out. Where a call stands in place of a potency, no number is given. More than one record can exist for a structure, and the calls need not agree. Calls of active or inactive are those of the source. Unless noted, calls follow the shape of the dose curve; as a rule, active = well fitted curve in the direction sought with a large enough effect in the repeat runs; inconclusive = weak or mixed curves; inactive = no such curve, though single readings can be large; an effect the other way counts as inactive or inconclusive.
# Experiments:
# [1] = qHTS assay to identify small molecule agonists of the estrogen receptor alpha (ER-alpha) signaling pathway in the presence of an antagonist - cell viability counter screen (AID 1259386);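 also: cells exposed to compounds for 22 h at 37 °C before the viability read; nearly all actives have a fitted effect of over 30% in size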; also: potency is read from the fitted curve at half-maximal effect
# Procedure, shortened: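 In this counter screen, compound effects on VM7Luc4E2 viability were tested in the presence of the antagonist ICI-182,780 at 10.0nM final. Compounds were dosed at 15 concentrations, exposure lasted 22hr, and the CellTiter-Fluor signal was read.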
# [2] = molecular target: Progesterone receptor (Homo sapiens) (UniProt P06401); test: qHTS assay to identify small molecule agonists of the progesterone receptor (PR) signaling pathway (AID 1346784; calls by dose curve; also: nearly all actives have a fitted effect of over 30% in size; also: potency is read from the fitted curve at half-maximal effect)
# Procedure, shortened: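 Cells (PR-UAS-bla HEK 293T, GripTite) were plated in assay medium containing 2% charcoal-stripped FBS and incubated 6 hr. Test compounds in DMSO were added for 16 hr at 37C. FRET substrate was then loaded for 2 hr at room temperature before fluorescence reading.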
# [3] = qHTS assay to identify small molecule antagonists of the progesterone receptor (PR) signaling pathway - cell viability counter screen (AID 1346798); also: nearly all actives have a fitted effect of over 50% in size; also: potency is read from the fitted curve at half-maximal effect
# Procedure, shortened: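 Counter screen for cytotoxicity: viability of PR-UAS-bla HEK293T cells was measured with CellTiter-Glo luminescence following 16 hr compound exposure in the presence of R5020.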
# [4] = qHTS assay to identify small molecule agonists of the progesterone receptor (PR) signaling pathway - cell viability counter screen (AID 1346799; calls by dose curve; also: nearly all actives have a fitted effect of over 45% in size; also: potency is read from the fitted curve at half-maximal effect)
# Procedure, shortened: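 Cells (PR-UAS-bla HEK293T) are plated at 3,000/well in 2% charcoal-stripped FBS medium, rested 6 hr, dosed and incubated 16 hr at 37C. CellTiter-Glo is then added and luminescence measured after 30 min at room temperature.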
# [5] = qHTS assay to identify small molecule antagonists of the TGF-beta/Smad signaling pathway - cell viability counter screen (AID 1346824); also: nearly all actives have a fitted effect of over 50% in size; also: potency is read from the fitted curve at half-maximal effect
# Procedure, shortened: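 Cytotoxicity counter-screen run in the same wells as the beta-lactamase Smad reporter read: CellTiter-Glo luminescence after 30 min at room temperature. HEK 293T SBE-bla cells had 5 hr compound exposure at 37 C with TGF-beta1 (0.25 ng/mL stock).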
# [6] = qHTS assay to identify small molecule agonists of the TGF-beta/Smad signaling pathway - cell viability counter screen (AID 1346829); also: nearly all actives have a fitted effect of over 45% in size; also: potency is read from the fitted curve at half-maximal effect
# Procedure, shortened: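 Here the cytotoxicity of library compounds is measured in SBE-bla HEK 293T cells treated for 5 hr, using CellTiter-Glo added to wells already read for the beta-lactamase reporter.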
# [7] = qHTS assay to identify small molecule agonists of the TGF-beta/Smad signaling pathway (AID 1346859; active = well fitted activation curve with a large enough effect in the signal ratio in the repeat runs, not every such curve was filed as active; the % refers to the signal ratio; also: series mostly up to about 77 µM)
# Procedure, shortened: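 Reporter line: HEK 293T with stably integrated SBE-controlled beta-lactamase. Compound exposure lasts 5 hr at 37 C and 5% CO2; substrate loading follows for 2 hr at room temperature, with emission read at 460 and 530 nm.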
# [8] = molecular target: Thyrotropin-releasing hormone receptor (Homo sapiens) (UniProt P34981); test: qHTS assay to identify small molecule antagonists of the thyrotropin-releasing hormone receptor (TRHR) signaling pathway (AID 1346877; active = well fitted inhibition curve with a large enough effect in the repeat runs, not every such curve was filed as active; also: potency is read from the fitted curve at half-maximal effect)
# Procedure, shortened: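 Kinetic fluorescence (3 min, 1 s resolution) following stimulation with TRH at 1 nM final; HEK293 cells bearing human TRHR; 5 min compound preincubation at RT; concentration-response over 15 points, triplicates.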
# [9] = molecular target: Progesterone receptor (Homo sapiens) (UniProt P06401); test: qHTS assay to identify small molecule antagonists of the progesterone receptor (PR) signaling pathway (AID 1346795; active = well fitted inhibition curve with a large enough effect in the signal ratio in the repeat runs, not every such curve was filed as active; the % refers to the signal ratio; also: potency is read from the fitted curve at half-maximal effect)
# Procedure, shortened: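 Antagonist mode: compounds tested against 1 nM (final) promegestone stimulation in HEK293T cells expressing PR-UAS-bla reporter, 16 hr at 37C, 5% CO2; beta-lactamase activity detected via B/G FRET substrate after 2 hr at room temperature.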
# [10] = molecular target: Thyrotropin-releasing hormone receptor (Homo sapiens) (UniProt P34981); test: qHTS assay to identify small molecule agonists of the thyrotropin-releasing hormone receptor (TRHR) signaling pathway (AID 1346891; calls by dose curve;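 also: HEK293 cells expressing TRHR with calcium dye readout; series mostly up to about 58 µM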)
# Procedure, shortened: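 Cells: TRHR-Hek293, seeded and incubated 18 h. Dye loading: 2 h at 37 °C. Compound added from DMSO stock by pin tool. Read-out: kinetic calcium fluorescence over 3 min.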
# Thyrotropin-releasing hormone receptor (Homo sapiens), sequence (P34981 whole entry, looked up): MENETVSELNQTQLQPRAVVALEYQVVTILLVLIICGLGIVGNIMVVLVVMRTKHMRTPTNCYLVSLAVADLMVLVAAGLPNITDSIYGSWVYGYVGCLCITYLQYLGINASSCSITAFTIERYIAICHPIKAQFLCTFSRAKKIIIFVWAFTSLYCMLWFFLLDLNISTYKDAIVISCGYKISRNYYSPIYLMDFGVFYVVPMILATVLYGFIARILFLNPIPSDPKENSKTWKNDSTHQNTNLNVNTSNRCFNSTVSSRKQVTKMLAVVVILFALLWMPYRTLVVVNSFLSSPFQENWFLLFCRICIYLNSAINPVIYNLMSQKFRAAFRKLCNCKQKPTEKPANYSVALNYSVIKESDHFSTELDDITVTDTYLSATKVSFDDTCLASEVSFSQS
# Progesterone receptor (Homo sapiens), sequence (P06401 whole entry, looked up): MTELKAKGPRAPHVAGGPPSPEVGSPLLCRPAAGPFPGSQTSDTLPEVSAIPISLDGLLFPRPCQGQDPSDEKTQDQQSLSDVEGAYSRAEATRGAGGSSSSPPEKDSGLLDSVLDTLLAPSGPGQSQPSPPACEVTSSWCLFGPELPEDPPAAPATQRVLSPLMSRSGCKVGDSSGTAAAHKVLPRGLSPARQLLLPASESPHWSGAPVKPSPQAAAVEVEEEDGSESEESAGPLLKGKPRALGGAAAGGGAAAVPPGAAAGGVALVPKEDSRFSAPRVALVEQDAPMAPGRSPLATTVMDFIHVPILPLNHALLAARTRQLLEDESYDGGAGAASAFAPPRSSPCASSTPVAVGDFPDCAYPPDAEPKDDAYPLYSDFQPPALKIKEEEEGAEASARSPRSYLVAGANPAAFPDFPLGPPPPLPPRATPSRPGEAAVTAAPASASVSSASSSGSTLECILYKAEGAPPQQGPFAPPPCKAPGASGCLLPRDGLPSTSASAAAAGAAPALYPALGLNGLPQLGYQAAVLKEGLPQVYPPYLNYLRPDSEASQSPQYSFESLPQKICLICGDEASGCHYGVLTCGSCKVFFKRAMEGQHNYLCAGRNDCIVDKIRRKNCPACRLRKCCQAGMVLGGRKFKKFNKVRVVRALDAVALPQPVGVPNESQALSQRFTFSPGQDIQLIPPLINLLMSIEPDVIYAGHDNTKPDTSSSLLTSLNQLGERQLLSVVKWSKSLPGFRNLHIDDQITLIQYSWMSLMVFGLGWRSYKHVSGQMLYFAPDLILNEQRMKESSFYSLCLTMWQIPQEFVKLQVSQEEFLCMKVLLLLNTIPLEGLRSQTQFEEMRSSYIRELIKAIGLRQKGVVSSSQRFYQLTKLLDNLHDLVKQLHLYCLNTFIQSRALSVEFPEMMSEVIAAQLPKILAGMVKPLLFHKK
SMILES,Potency [1],Potency [2],Potency [3],Potency [4],Potency [5],Potency [6],Potency [7],Potency [8],Potency [9],outcome [10]
Clc1nnc(Cl)c2ccccc12,inactive,inactive,inactive,inactive,inactive,inactive,inactive,inactive,–,–
COCCOc1cc2cc(C(=O)NC3CCN(C(C)C)CC3)n(CC(=O)Nc3ccc(Cl)cn3)c2cn1,inactive,inactive,inactive,–,inactive,inactive,inactive,inactive,inactive,inactive
CCN(CC)c1ccc2c(-c3ccc(S(=O)(=O)O)cc3S(=O)(=O)[O-])c3ccc(=[N+](CC)CC)cc-3oc2c1,7.07 µM (active),inactive,inactive,–,inactive,–,inactive,inactive,inactive,inactive
CCCCC(CC)CN1CN(CC(CC)CCCC)CC(C)(N)C1 (centres undefined),inactive,inactive,inactive,–,inactive,inactive,inactive,inactive,inactive,inactive
COc1cc(S(=O)(=O)O)c(C)cc1N=Nc1c(O)ccc2cc(S(=O)(=O)O)ccc12,17.2 µM (active),inactive,inactive,inactive,inactive,inactive,inactive,inactive,–,inactive
CCCCCCCCCCCCCC[N+](C)(C)C,inactive,inactive,48.5 µM (active) and 33.5 µM (active),–,42.2 µM (active) and 54.9 µM (active),54.9 µM (active) and inactive,–,–,–,–
CCCCCCCC,inactive,inactive,–,–,inactive,inactive,inactive,inactive,inactive,inactive
C=Cc1cccc(C)c1,inactive,inactive,inactive,–,inactive,–,inactive,–,inactive,–
O=C1NC(=O)[C@@H]2CC=CC[C@H]12,inactive,inactive,15.4 µM (active),8.63 µM (active),inactive,inactive,inactive,inactive,–,inactive
OC12N=C(c3ccccc3)SC1Cc1cc(Cl)ccc12 (centres undefined),inactive,inactive,–,–,inactive,inactive,inactive,–,43.3 µM (active),–
CC1=Nc2ccccc2C1(C)C,inactive,inactive,–,inactive,inactive,inactive,inactive,inactive,30.7 µM (active),inactive
CCC(C)n1ncn(-c2ccc(N3CCN(c4ccc(OC[C@H]5CO[C@](Cn6cncn6)(c6ccc(Cl)cc6Cl)O5)cc4)CC3)cc2)c1=O (some centres undefined),inactive,inactive,–,–,inactive,–,inactive,inactive,inactive,inactive
C=C(C)c1cccc(C(=C)C)c1,inactive,inactive,inactive,–,inactive,inactive,inactive,inactive,inactive,inactive
Cc1c(C)c2c(c(C)c1OC(=O)c1cccnc1)CC[C@@](C)(CCC[C@H](C)CCC[C@H](C)CCCC(C)C)O2,inactive,inactive,inactive,–,inactive,–,inactive,–,inactive,–
CCCCCCCCCCCCCCCC[N+](C)(C)CC,inactive,inactive,68.8 µM (active),68.8 µM (active),43.8 µM (active),55.1 µM (active) and 26.8 µM (active),–,30.2 µM (active) and inactive,–,inactive
CCCCCCOC(=O)C(C)CC (centres undefined),inactive,inactive,–,inactive,inactive,inactive,inactive,inactive,inactive,inactive
CC(=O)Oc1cc2c(s1)CCN(C(C(=O)C1CC1)c1ccccc1F)C2 (centres undefined),inactive,inactive,inactive,inactive,inactive,inactive,inactive,inactive,–,inactive
C#C[C@]1(O)CC[C@H]2[C@@H]3[C@H](C)CC4=C(CCC(=O)C4)[C@H]3CC[C@@]21C,inactive,0.0188 µM (active),–,–,inactive,inactive,inactive,–,–,–
OC1CCC(C2CCCCC2)CC1 (centres undefined),inactive,inactive,inactive,–,inactive,inactive,inactive,inactive,–,inactive
CC1(C)[C@@H](O)CC[C@]2(C)[C@H]3C(=O)C=C4[C@@H]5C[C@@](C)(C(=O)O)CC[C@]5(C)CC[C@@]4(C)[C@]3(C)CC[C@@H]12,inactive,–,inactive,–,inactive,inactive,–,inactive,60.4 µM (active),–
CN(C)c1ccc(C(=C2C=CC(=[N+](C)C)C=C2)c2ccc(N(C)C)cc2)cc1,8.59 µM (active) and 15.4 µM (active) and 5.96 µM (active),–,24.2 µM (active) and 30.6 µM (active) and 21.1 µM (active),27.2 µM (active) and 21.1 µM (active),19.4 µM (active) and 43.6 µM (active) and 19 µM (active),19.4 µM (active) and 49 µM (active) and 23.9 µM (active),–,–,19.3 µM (active),inactive
CCOC(=O)c1ccc(C2CCC(NC[C@H](O)COc3ccc(O)c(NS(C)(=O)=O)c3)CC2)cc1 (some centres undefined),inactive,inactive,–,inactive,inactive,–,–,–,–,–
